The results in this text go back to ChEMBL document CHEMBL3988442, “University of Dundee, Small-Polar-MMV Screening Library” (2021).

Holding throughout (parameters): scale not given: direction of the effect not stated beside the values
Assay [1] addresses Protein translocase subunit SecA (Escherichia coli (strain K12)) (UniProt P10408). The experiment in a line: Assay to Identify E. coli SecA ATPase Inhibitors. Format: functional. The note with it: 30 µM.
Assay [2] deals with T1, Ubiquitin-activating enzyme e1, putative (Leishmania donovani (strain BPK282A1)) (UniProt E9BSI1).
T1 sequence (whole entry): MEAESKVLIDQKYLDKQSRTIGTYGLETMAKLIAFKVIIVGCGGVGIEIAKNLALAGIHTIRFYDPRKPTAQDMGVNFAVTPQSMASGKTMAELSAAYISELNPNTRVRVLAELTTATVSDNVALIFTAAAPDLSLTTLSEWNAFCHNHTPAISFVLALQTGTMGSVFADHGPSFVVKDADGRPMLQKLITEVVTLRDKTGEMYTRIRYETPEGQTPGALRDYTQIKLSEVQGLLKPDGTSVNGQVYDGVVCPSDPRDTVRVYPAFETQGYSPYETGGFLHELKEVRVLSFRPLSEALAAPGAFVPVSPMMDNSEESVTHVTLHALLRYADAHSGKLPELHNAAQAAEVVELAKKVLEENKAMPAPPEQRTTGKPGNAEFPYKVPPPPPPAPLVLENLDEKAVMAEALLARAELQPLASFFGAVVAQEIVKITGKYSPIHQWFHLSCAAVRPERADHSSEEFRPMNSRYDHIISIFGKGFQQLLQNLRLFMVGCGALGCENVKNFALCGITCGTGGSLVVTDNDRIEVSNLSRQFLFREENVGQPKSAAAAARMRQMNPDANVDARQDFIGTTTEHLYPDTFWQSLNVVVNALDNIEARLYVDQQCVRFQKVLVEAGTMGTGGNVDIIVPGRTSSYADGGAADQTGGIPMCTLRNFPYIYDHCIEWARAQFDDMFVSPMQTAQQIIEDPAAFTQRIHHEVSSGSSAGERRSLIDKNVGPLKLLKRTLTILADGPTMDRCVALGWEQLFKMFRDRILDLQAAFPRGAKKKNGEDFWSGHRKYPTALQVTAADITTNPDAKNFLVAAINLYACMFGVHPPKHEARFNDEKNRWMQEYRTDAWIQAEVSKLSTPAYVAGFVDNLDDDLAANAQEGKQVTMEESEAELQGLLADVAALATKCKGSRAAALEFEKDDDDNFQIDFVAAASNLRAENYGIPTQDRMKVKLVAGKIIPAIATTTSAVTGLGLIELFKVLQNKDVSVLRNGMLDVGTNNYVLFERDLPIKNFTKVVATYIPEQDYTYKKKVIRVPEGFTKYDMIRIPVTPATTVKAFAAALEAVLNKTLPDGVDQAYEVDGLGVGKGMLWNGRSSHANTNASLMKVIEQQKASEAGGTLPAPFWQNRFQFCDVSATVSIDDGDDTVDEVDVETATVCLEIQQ
The experiment in a line: Leishmania donovani Ubiquitin Activating Enzyme (LdE1). Format: functional. The following applies: 30 µM.

Assay [3] has as its target AMP-activated protein kinase, AMPK (Homo sapiens) (UniProt P54646+O43741+P54619+Q9UGJ0+Q9Y478+Q13131+Q9UGI9). Nature of the assay: AMP-dependent Kinase enzyme assay. An in vitro enzyme assay that detects ADP turnover that is directly proportional to AMPK activity. This uses naive AMPK that is activated during the assay with MK-8722. Format: functional. The note with it: 30 µM.

Assay [4] concerns the target Sialic acid-binding Ig-like lectin 9 (Homo sapiens) (UniProt Q9Y336). The experiment in a line: Hs-Siglec9 ALPHAscreen SOP 20170721. The note with it: 10 µM.
A further assay concerns Trypanosoma cruzi. Nature of the assay: Trypanosoma cruzi phosphomannomutase and mannose-1-phosphate guanylyltransferase assay. Format: functional. The note with it: 10 µM.
Assay [5] addresses T2, Arginase-2, mitochondrial (Homo sapiens) (UniProt P78540).
T2 sequence (whole entry): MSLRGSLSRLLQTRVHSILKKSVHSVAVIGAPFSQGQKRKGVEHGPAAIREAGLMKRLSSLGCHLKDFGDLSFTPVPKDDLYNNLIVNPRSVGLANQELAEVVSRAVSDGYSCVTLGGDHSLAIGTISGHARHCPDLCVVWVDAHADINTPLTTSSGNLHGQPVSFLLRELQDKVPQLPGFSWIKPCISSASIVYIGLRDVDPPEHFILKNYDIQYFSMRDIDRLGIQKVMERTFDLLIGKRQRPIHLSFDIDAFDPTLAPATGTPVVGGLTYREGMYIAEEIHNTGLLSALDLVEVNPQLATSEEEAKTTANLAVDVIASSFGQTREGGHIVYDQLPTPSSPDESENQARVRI
Nature of the assay: in vitro enzyme assay to detect the production of urea directly proportional to the activity of Arginase II. Note: in the data most compounds retested in dose-response had high values. The note with it: 33.3 µM. Format: functional.

Assay [6] deals with T3, Proteasome subunit beta (Trypanosoma cruzi) (UniProt O96673).
T3 sequence (whole entry): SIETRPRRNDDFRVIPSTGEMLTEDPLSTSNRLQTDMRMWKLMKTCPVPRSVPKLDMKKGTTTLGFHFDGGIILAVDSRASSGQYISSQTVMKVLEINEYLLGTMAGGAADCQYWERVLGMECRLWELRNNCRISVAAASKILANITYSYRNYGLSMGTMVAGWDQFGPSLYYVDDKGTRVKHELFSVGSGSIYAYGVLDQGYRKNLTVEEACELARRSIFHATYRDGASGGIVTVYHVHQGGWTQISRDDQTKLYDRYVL
The experiment in a line: Trypanosoma cruzi proteasome chymotrypsin-like activity (TcProtChymo) assay. Note: in the data most compounds retested in dose-response had high values. Format: functional. The following applies: 9.37 µM.

For a further assay, the species on record is Homo sapiens. The experiment in a line: To identify inhibition of the IFN signalling (Jak-Stat) pathway via expression of an eGFP reporter gene under the control of an IFN-stimulated response element (ISRE) containing MxA promoter. Format: functional. The note with it: 30 µM. (In general: A reporter such as luciferase makes a cellular process visible.)

In assay [7] the target is T4, Tyrosyl-tRNA synthetase, putative (Trypanosoma cruzi (strain CL Brener)) (UniProt Q4DSP6).
T4 sequence (whole entry): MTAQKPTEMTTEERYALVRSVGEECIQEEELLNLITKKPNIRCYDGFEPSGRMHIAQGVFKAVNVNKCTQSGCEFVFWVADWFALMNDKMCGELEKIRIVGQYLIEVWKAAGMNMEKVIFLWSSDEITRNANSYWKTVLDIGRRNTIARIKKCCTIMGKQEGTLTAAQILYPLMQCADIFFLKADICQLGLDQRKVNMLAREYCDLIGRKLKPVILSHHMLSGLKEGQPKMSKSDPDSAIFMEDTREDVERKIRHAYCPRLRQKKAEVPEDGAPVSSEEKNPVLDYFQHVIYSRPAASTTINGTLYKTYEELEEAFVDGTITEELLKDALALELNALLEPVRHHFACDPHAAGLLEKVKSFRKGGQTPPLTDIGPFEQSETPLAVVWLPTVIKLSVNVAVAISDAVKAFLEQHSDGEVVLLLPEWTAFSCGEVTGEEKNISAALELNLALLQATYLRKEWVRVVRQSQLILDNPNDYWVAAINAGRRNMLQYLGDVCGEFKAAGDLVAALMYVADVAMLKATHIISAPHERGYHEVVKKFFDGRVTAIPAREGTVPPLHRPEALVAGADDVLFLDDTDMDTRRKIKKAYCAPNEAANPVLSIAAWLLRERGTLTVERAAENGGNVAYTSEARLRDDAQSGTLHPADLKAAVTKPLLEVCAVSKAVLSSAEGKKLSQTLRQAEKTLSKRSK
The experiment in a line: Trypanosoma cruzi tyrosyl tRNA synthetase (TcYRS) _High Tyrosine SOP. Note: in the data most compounds retested in dose-response had high values. The note with it: 30 µM. Format: functional.

For assay [8], the target named is T4, Tyrosyl-tRNA synthetase, putative (Trypanosoma cruzi (strain CL Brener)). Nature of the assay: Trypanosoma cruzi tyrosyl tRNA synthetase (TcYRS) SOP. Format: functional. The following applies: 30 µM.
Assay [9] has as its target Chromo domain-containing protein 1 (Saccharomyces cerevisiae (strain ATCC 204508 / S288c) (Baker's yeast)) (UniProt P32657). Nature of the assay: ScCHD-1 Enzyme Inhibition Assay. Note: in the data most compounds retested in dose-response had high values. Format: functional. The note with it: 30 µM.

SMILES strings stand for the structures. For some of these results: Potency and affinity values are given separately.

Protein translocase subunit SecA (Escherichia coli (strain K12)), sequence (P10408 whole entry): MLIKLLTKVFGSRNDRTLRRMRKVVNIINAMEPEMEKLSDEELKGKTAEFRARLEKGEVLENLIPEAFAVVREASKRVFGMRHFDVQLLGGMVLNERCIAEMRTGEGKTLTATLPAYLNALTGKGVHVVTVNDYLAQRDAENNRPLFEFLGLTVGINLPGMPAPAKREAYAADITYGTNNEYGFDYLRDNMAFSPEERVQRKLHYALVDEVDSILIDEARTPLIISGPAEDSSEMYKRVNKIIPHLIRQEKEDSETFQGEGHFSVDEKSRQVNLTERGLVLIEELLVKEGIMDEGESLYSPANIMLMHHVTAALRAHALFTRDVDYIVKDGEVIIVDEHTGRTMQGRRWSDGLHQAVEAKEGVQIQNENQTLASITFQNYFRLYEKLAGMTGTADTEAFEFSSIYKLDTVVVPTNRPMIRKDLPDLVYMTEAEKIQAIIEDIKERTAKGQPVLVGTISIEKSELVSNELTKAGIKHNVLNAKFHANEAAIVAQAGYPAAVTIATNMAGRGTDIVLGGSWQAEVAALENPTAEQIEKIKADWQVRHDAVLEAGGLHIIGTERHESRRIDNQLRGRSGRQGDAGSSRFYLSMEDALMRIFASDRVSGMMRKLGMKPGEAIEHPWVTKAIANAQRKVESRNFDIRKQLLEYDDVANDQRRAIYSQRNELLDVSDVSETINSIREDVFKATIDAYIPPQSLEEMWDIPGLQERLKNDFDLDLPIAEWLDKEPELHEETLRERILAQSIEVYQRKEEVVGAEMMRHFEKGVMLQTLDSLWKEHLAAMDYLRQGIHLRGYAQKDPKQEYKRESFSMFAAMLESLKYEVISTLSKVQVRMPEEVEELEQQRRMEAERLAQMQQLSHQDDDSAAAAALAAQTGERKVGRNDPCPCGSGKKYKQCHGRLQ
Chromo domain-containing protein 1 (Saccharomyces cerevisiae (strain ATCC 204508 / S288c) (Baker's yeast)), sequence (P32657 whole entry, the tested form may be a part): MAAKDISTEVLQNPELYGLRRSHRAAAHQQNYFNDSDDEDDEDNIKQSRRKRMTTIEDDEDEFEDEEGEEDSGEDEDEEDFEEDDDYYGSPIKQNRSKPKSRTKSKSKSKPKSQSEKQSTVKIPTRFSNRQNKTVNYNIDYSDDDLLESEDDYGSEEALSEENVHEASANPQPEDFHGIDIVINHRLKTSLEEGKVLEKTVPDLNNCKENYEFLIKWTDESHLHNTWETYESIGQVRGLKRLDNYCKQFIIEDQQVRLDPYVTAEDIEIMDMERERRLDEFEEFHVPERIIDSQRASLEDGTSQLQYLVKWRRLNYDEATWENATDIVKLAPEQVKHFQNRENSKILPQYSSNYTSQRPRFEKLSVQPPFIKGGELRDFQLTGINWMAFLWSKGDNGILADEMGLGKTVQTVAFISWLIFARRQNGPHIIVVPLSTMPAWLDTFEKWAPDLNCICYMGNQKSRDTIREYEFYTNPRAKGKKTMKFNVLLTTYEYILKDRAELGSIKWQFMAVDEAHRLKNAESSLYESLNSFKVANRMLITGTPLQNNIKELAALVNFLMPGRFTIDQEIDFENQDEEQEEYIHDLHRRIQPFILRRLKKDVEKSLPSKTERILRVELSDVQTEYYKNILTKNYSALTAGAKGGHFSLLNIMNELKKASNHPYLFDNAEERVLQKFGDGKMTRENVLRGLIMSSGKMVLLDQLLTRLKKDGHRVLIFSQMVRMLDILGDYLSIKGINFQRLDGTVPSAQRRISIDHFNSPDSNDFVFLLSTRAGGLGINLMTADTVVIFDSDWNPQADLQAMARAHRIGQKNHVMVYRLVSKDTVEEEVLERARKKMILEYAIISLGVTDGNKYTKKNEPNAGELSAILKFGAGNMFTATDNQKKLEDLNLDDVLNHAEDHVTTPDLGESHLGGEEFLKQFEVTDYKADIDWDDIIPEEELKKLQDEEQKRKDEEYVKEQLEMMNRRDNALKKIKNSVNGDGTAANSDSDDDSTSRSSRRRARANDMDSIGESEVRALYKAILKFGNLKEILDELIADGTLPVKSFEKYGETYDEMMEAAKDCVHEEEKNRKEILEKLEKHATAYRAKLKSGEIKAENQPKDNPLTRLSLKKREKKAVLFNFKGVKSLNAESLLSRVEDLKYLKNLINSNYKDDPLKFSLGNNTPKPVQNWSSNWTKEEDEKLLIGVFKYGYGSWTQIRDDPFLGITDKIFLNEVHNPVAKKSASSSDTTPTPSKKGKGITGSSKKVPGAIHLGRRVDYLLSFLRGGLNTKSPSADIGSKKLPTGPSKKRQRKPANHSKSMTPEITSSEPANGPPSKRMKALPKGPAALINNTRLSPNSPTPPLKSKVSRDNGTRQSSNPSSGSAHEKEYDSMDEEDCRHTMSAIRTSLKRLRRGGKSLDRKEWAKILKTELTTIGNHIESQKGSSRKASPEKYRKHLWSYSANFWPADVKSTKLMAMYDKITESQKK
Sialic acid-binding Ig-like lectin 9 (Homo sapiens), sequence (Q9Y336 whole entry): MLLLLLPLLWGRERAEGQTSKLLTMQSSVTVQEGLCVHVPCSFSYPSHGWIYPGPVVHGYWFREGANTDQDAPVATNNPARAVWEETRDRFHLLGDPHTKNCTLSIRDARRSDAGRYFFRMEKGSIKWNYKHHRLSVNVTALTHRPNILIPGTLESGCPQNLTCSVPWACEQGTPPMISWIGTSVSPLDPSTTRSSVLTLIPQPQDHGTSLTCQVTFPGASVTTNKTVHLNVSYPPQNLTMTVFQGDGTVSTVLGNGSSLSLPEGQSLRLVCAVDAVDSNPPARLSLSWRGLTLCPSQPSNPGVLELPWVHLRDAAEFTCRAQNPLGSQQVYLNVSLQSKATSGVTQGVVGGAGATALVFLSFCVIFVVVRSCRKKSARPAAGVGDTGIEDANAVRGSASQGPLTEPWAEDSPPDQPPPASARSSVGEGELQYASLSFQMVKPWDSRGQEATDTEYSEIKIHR

For `CN(Cc1ccsc1)C(=O)c1cccc(NS(C)(=O)=O)c1`, the Percent Effect is -5.08% in [1]; 20.8% in assay [2]; -4.59% in assay [3]; 10.4% in assay [4]; 4.12% in the assay with Trypanosoma cruzi; -6.41% in assay [5]. The Percent Effect is 3.72% in assay [6]; 14.4% in the assay filed under Homo sapiens; 8.74% in [7]; 24.4% in assay [8]; -8.96% in assay [9].
With `O=C(Cc1ccccc1F)N1CCN(C(=O)c2cccc(F)c2)CC1`, the Percent Effect in assay [1] is 0.735%; in assay [2], 7.89%; in assay [3] it was -4.8%; in assay [4], -9.01%; with Trypanosoma cruzi it was -7.69%; in [5], 3.55%. The Percent Effect in assay [6] is 18.9%; in the assay listed under Homo sapiens, 13.3%; in assay [7], 0%; in assay [8], -59.7%; in assay [9] it was 27.2%.
In the case of `Cc1cccc(NC2CCN(C(=O)Nc3cc(F)cc(F)c3)CC2)n1`, the Percent Effect in assay [1] was -9.91%; in assay [2], 7.59%; in assay [3], -1.53%; in assay [4], 14.7%; in the assay with Trypanosoma cruzi, 12.4%; in [5], -4.18%. The Percent Effect in [6] is 4.34%; in the assay filed under Homo sapiens, 27.7%; in assay [7], -0.493%; in assay [8], 13.9%; in assay [9] it was -7.84%.
Regarding `O=C(Cc1csc(-c2ccc(Cl)cc2)n1)NC(C(=O)O)c1ccccc1` (stereo unspecified), the Percent Effect in assay [1] is -2.32%; in [2], -1.33%; in [3] it was 10.5%; in assay [4] it was 1.1%; in the assay with Trypanosoma cruzi, -3.73%; in assay [5], -9.68%. Besides, the Percent Effect in assay [6] was 14.6%; in the assay filed under Homo sapiens, 0.509%; in assay [7] it was 1.06%; in assay [8], -2.56%; in assay [9], -10%.
Take `COc1ccc(Cc2cccc(C3CCN(C)CC3)n2)cc1`: the Percent Effect in [1] is -2.99%; in [2], -55.4%; in [3] it was 8.96%; in [4] it was 9.53%; with Trypanosoma cruzi, -0.395%; in [5], -1.62%. Also, the Percent Effect in assay [6] worked out at 6.55%; in the assay listed under Homo sapiens, 2.93%; in [7], 5.38%; in [8] it was 1.3%; in assay [9], 1.29%.
For `O=C(NCCCN1CCOCC1)c1cc(-c2ccc3c(c2)CCO3)n[nH]1`, the Percent Effect is -5.47% in [1]; -20% in assay [2]; -0.583% in assay [3]; 0.426% in assay [4]; 2.36% in the assay with Trypanosoma cruzi; -15% in assay [5]. For the same molecule, the Percent Effect in [6] is 12.2%; in the assay filed under Homo sapiens, -4.93%; in assay [7], 1.06%; in [8], -2.56%; in [9] it was -5.21%.
For the molecule `COc1ccc(CN2CCn3cc(Cn4cccn4)nc3C2)cc1`, the Percent Effect is -0.217% in assay [1]; 5.2% in [2]; 5.77% in [3]; -3.88% in [4]; -5.03% in the assay with Trypanosoma cruzi; -3.23% in assay [5]. Moreover, the Percent Effect in assay [6] is 9.4%; in the assay listed under Homo sapiens, -15%; in [7], 5.29%; in [8], -8.97%; in assay [9], -4.7%.
`CC(C)n1cc(C(=O)N2Cc3ccccc3OC3(CCOCC3)C2)cn1`: the Percent Effect in assay [1] was -4.16%; in [2] it was 9.46%; in assay [3], 5.88%; in [4] it was -5.24%; in the assay on Trypanosoma cruzi, -8.1%; in assay [5], -9.05%. Further, the Percent Effect was 14.5% in assay [6]; 28.1% in the assay filed under Homo sapiens; -3.23% in [7]; -1.3% in [8]; -13.3% in [9].
On to `CSCC(=O)N1C[C@H]2CC[C@@H]1CN(Cc1ccccc1)C2`, for which the Percent Effect is -2.57% in [1]; 8.22% in assay [2]; 14.1% in assay [3]; -0.0854% in [4]; 0% with Trypanosoma cruzi; 0.455% in [5]. Moreover, the Percent Effect in [6] was 10.8%; in the assay filed under Homo sapiens, 15.3%; in [7] it was 11.8%; in assay [8], 12.5%; in assay [9], -6.22%.
Take `O=C(c1nn(-c2ccccc2F)cc1O)N1CCCC1`: the Percent Effect in assay [1] is -5%; in assay [2] it was -10.8%; in assay [3], -2.23%; in assay [4] it was 3.15%; in the assay on Trypanosoma cruzi, -3.62%; in assay [5], -0.185%. Further, the Percent Effect was -6.1% in assay [6]; 5.03% in the assay listed under Homo sapiens; -6.93% in assay [7]; -8.54% in [8]; 4.21% in assay [9].
Turning to `CCOCC(O)CN1CCN(C(=O)c2ccccc2Cl)CC1` (stereo unspecified), the Percent Effect is -5.28% in [1]; 5.26% in [2]; 5.55% in assay [3]; 2.24% in [4]; 0% in the assay with Trypanosoma cruzi; 2.3% in [5]. The Percent Effect in assay [6] is -3.17%; in the assay listed under Homo sapiens, -0.893%; in assay [7], 1.47%; in [8], 7.32%; in [9] it was 4.97%.
